Source: PubChem BioAssay
This is a sample that favours compounds with a hit; in the whole collection about 2.3% have one here.
Glioma ERSR ind: qHTS for Inducers of the Endoplasmic Reticulum Stress Response (ERSR) in Human Glioma: qHTS; U87-MG GRP78 promoter luciferase reporter, 16 h; Potency, µM, actives largely listed as activators; 0.02% of 420,000 active; also: series mostly up to about 76 µM; nearly all actives have a fitted effect of over 35% in size
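Stably transfected U87-MG human glioma cells carrying a GRP78-based luminescent sensor were seeded at 1000 cells/well, pin-dosed with compounds and incubated 16 h. Luciferase reagent was then added, and end-point luminescence was read after 10 min at room temperature.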
Nrf2 ARE act: qHTS of Nrf2 Activators; Potency, µM (doses to about 46.1 µM), most hits filed as activators; AREc32 ARE-luciferase reporter (MCF7-derived line), luminescence, 24 h; AID 624171, 2012; 0.31% of 410,000 active; also: nearly all actives have a fitted effect of over 65% in size
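AREc32 cells carrying an ARE-driven firefly luciferase reporter were seeded at 1000 cells/well in OPTI-MEM with 5% FBS, then exposed to compound for 24 hr at 37 deg C. Luminescence was read with Steady-Glo after 30 min at RT.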
Mito fusion act: qHTS Assay for Small Molecule Inhibitors of Mitochondrial Division or Activators of Mitochondrial Fusion; S. cerevisiae fusion-defective mutant growth rescue, CellTiterGlo 48 h; Potency, µM (doses to about 46.1 µM), hits mostly activators; 0.23% of 320,000 active; also: nearly all actives have a fitted effect of over 45% in size
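Growth-rescue viability read-out: after 48 h at the non-permissive 37C in glycerol/ethanol YPEG, yeast mitochondrial fusion mutants are measured by CellTiterGlo luminescence; compounds (23 nl pinned per well) restoring growth score as division inhibitors or fusion activators.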
A549 tox: Nrf2 qHTS screen for inhibitors: counterscreen for cytotoxicity; A549 ARE-Fluc cells, CellTiter-Fluor viability, 18-24 h; Potency, µM (highest dose often 46 µM), most hits filed as inhibitors; AID 504648, 2011; 0.16% of 390,000 active
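A549 ARE-Fluc cells in 5% FBS OPTI-MEM, 5000 cells/well, rested 2 h then exposed to compounds in concentration-response for 18-24 h at 37 °C. Viability by CellTiter-Fluor fluorescence (Ex 405/Em 525) after 30 min; luciferase luminescence (BugLite, 15 min, RT) read afterwards.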
Nrf2 inh: Nrf2 qHTS screen for inhibitors; A549 ARE-Fluc reporter, luciferase luminescence, 18-24 h; Potency, µM (highest dose often 46 µM), hits mostly inhibitors; 2.1% of 360,000 active; AID 504444, 2011; also: nearly all actives have a fitted effect of over 60% in size
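In this cell-based qHTS, ARE-driven firefly luciferase in A549 cells reports Nrf2 activity; the luminescent signal after BugLite lysis is the measured value, with a prior CellTiter-Fluor read for cell health.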
miR-21 act: qHTS Assay for Modulators of miRNAs and/orActivators of miR-21; HeLa miR-21 FLuc reporter, luciferase, 48 h; AID 2288, 2010; 340,000 tested, under 10 active; Potency, µM (doses to about 38.3 µM), most hits filed as activators;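 also: miR-21 action dims this reporter so a rising signal means less miR-21 action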
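Using DMEM plus 10% FBS, HeLa miR-21-FLuc cells are incubated with test compounds (final up to about 40uM) for 48 hours; firefly luciferase signal is then imaged following reagent-mediated lysis.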
Large screens that a line does not name were inactive. Calls follow the shape of the dose curve; as a rule, active = well fitted curve in the direction sought with a large enough effect; inconclusive = small, poorly fitted or top-dose-only effect, or another doubt; inactive = no such curve, though single readings can be large; an effect the other way counts as inactive or inconclusive.

CCOC(=O)c1sc2nc(CC(=O)OC)nc(N3CCN(c4ccccn4)CC3)c2c1C	none
Brc1ccc(-c2c[n+]3c(n2-c2ccccc2)SCC3)cc1	Nrf2 inh inconclusive
CCOC(=O)c1c(NC(=O)/C=C/C(=O)O)sc(C)c1-c1ccc(C(C)(C)C)cc1	Nrf2 ARE act inconclusive, Nrf2 inh inconclusive, miR-21 act inconclusive
Cc1cc(C)c(S(=O)(=O)NCCc2ccncc2)c(C)c1	none
CC(=O)N1CCSc2ccc(S(=O)(=O)Nc3ccccc3C)cc21	Nrf2 inh 13µM
COc1cc(C2c3c(-c4c(C)cc(C)cc4O)n[nH]c3C(=O)N2Cc2ccco2)cc(OC)c1OC (stereo not drawn)	none (no result: Glioma ERSR ind, Mito fusion act)
CC1Sc2ccc(S(=O)(=O)CCC(=O)N3CCN(c4cccc(Cl)c4)CC3)cc2NC1=O (stereo not drawn)	A549 tox inconclusive, Nrf2 inh 16µM, miR-21 act inconclusive
O=C(Cc1ccccc1)N(c1ccccc1)c1ccccc1	none (no result: Mito fusion act, miR-21 act)
O=C(Oc1cc(=O)oc2ccccc12)c1ccccc1	none
CC1(C)Cc2ccccc2/C(=C/C(=O)N2CCCCCC2)N1	Nrf2 inh 26µM
O=C(Nc1ccc2ccccc2c1)c1ccccc1O	Nrf2 inh inconclusive, miR-21 act inconclusive
CCCN1C(=O)/C(=C/c2ccc(N3CCCC3)c(C)c2)NC1=S	Nrf2 inh 21µM
COc1cc(CNC2CCCCC2OC)cc(OC)c1 (stereo not drawn)	none
O=[N+]([O-])c1ccc(C2=Nc3cc(Cl)ccc3OC2)cc1	Nrf2 ARE act 13µM, Nrf2 inh inconclusive
Cn1c(=O)n(C)c2cc([N+](=O)[O-])c(N3CCN(C(=O)c4ccc(F)cc4)CC3)cc21	Nrf2 inh 18µM
Cn1cc(-c2nc3cnc(Oc4ccccc4)nc3n(C3CC3)c2=O)c2ccccc21	none (no result: Nrf2 ARE act, Mito fusion act, A549 tox, Nrf2 inh, miR-21 act)
O=C(Nc1ccccc1)c1ccc(S(=O)(=O)Nc2cccc(O)c2)cc1	Nrf2 inh inconclusive
Cc1ccc(C2=NN(C(=O)CCC(=O)O)C(c3cn(-c4ccccc4)nc3-c3ccc(C)cc3)C2)cc1 (stereo not drawn)	A549 tox inconclusive
CC(Oc1ccccc1)C(=O)Nc1ccc(C(N)=O)cc1 (stereo not drawn)	none (no result: Nrf2 inh)
CC(=O)Nc1ccc(NC(=O)CSc2nnc(CC(C)O)n2-c2ccccc2)cc1 (stereo not drawn)	none
CCCCOC(=O)CSC1=C(C#N)C(c2ccccc2OCC)C(C#N)C(=O)N1 (stereo not drawn)	A549 tox inconclusive, Nrf2 inh 10µM
c1ccc(Cn2ncc3c(NCc4ccco4)ncnc32)cc1	Nrf2 ARE act 4µM, Nrf2 inh inconclusive
O=C(N/N=C/c1cccc(Oc2ccccc2)c1)c1cccc(Br)c1	Nrf2 inh 18µM
C#CCSc1nnc(-c2cccc3ccccc23)o1	Nrf2 ARE act 11µM (no result: Mito fusion act, miR-21 act)
Cn1c(Oc2ccc(F)cc2)nc2c1c(=O)n(Cc1ccccc1Cl)c(=O)n2C	Nrf2 inh inconclusive, miR-21 act inconclusive (no result: Mito fusion act)
Cc1ccc2c(c1)C(N1CCCC1=O)CC(c1ccco1)N2 (stereo not drawn)	Nrf2 ARE act 11µM, Nrf2 inh inconclusive
CCN1CCc2c(sc(NC(=O)c3ccc(S(=O)(=O)N(CC)c4ccccc4)cc3)c2C(N)=O)C1	A549 tox 23µM, Nrf2 inh 16µM
C=CCC[C@H](Cc1ccc(F)cc1)C(=O)OC[C@@H](Cc1c[nH]c2ccccc12)NC(=O)[C@H](CC=C)CC(=O)NCCO	none (no result: Mito fusion act, miR-21 act)
O=C1c2ccccc2C(=O)c2[nH]c(=O)[nH]c21	A549 tox 15µM, Nrf2 inh 21µM, miR-21 act inconclusive
COc1ccccc1N1C(=O)N(C(C)=O)C2C1Nc1ccccc1N2C (stereo not drawn)	A549 tox 12µM, Nrf2 inh inconclusive
O=C(c1cccc(F)c1)N1CCN(c2cc(N3CCCCC3)c(F)cc2[N+](=O)[O-])CC1	A549 tox inconclusive, Nrf2 inh 21µM
CCOC(=O)c1c(NC(=O)CSc2nc3c(c(=O)n(C)c(=O)n3C)n2C(C)C)sc(C)c1C	none
O=C(N/N=C/c1ccc([N+](=O)[O-])s1)c1cccc(Br)c1	A549 tox inconclusive, Nrf2 inh 21µM, miR-21 act inconclusive
O=C(CNCc1ccccc1Cl)Nc1ccc(C(=O)N2CCCCC2)cc1	none
C=CC[C@@H](CC(=O)N(CCO)Cc1ccccc1)C(=O)N[C@@H](COC(=O)[C@@H](CC=C)Cc1ccc(F)cc1)Cc1c[nH]c2ccccc12	A549 tox inconclusive, Nrf2 inh inconclusive (no result: Mito fusion act, miR-21 act)
O=c1oc2cc(O)ccc2cc1-c1nc(-c2ccc(Cl)c(Cl)c2)cs1	none (no result: Mito fusion act, Nrf2 inh)
COc1ccc(OCCOC(=O)CNS(=O)(=O)c2ccc(SC)c([N+](=O)[O-])c2)cc1	Nrf2 inh inconclusive (no result: miR-21 act)
Cc1ccc(C(=O)N/N=C/c2ccc(-c3ccc(Br)cc3[N+](=O)[O-])o2)o1	Nrf2 ARE act 7.9µM, Nrf2 inh inconclusive
O=C(CN1C(=O)c2ccccc2S1(=O)=O)c1ccc(Cl)cc1Cl	Nrf2 inh 12µM (no result: Mito fusion act, miR-21 act)
CC(OC(=O)c1snc(C(=O)NC2CCCCC2)c1N)C(=O)NC(C)(C)C (stereo not drawn)	Nrf2 inh 11µM
Cc1cccc(C)c1NC(=O)COC(=O)c1cc(S(=O)(=O)Nc2ccc(Cl)cc2)ccc1O	none (no result: Mito fusion act, miR-21 act)
CCCCNC(=O)[C@@H]1CC=C[C@@H]2CCN(C3CC3)C(=O)[C@@H]21	none (no result: Mito fusion act, miR-21 act)
O=C(Nc1ccc([N+](=O)[O-])cc1Cl)c1ccccc1O	A549 tox inconclusive, Nrf2 inh 23µM (no result: Nrf2 ARE act, Mito fusion act, miR-21 act)
COc1ccc(CN(C)C(=O)Cc2ccc(OC)c(S(=O)(=O)N3CCOCC3)c2)cc1OC	none (no result: miR-21 act)
O=C(c1ccc(S(=O)(=O)Cc2cc(F)ccc2F)c([N+](=O)[O-])c1)N1CCOCC1	Nrf2 ARE act 13µM (no result: Mito fusion act, A549 tox, Nrf2 inh, miR-21 act)
Fc1ccc2[nH]c3c(NCc4ccco4)ncnc3c2c1	Nrf2 inh 12µM (no result: Nrf2 ARE act, Mito fusion act, miR-21 act)
